# Records with an inconclusive call do not appear. The source made the active and inactive calls. Unless noted, calls follow the shape of the dose curve; as a rule, active = well fitted curve in the direction sought with a large enough effect; inconclusive = small, poorly fitted or top-dose-only effect, or another doubt; inactive = no such curve, though single readings can be large; an effect the other way counts as inactive or inconclusive.
# Columns and labels:
# [1] = Quantitative High-Throughput drug screen in 47 multiple myeloma cell lines against the NCATS MIPE library collection: RPMI8226_ATCC cell viability assay (AID 1919871); also: nearly all actives have a fitted effect of over 30% in size; also: potency is read from the fitted curve at half-maximal effect
# How it was run: (§1)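 ATP-based luminescence (CellTiter-Glo, 5 min RT incubation) quantified surviving cells following two days' treatment with MIPE 4.0 agents at 37 °C, 5% CO2.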
# [2] = Quantitative High-Throughput drug screen in 47 multiple myeloma cell lines against the NCATS MIPE library collection: OPM2_DSMZ cell viability assay (AID 1919872); also: nearly all actives have a fitted effect of over 30% in size; also: potency is read from the fitted curve at half-maximal effect
# How it was run: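 CellTiter-Glo luminescence (ATP) after 48 h compound exposure, 37C/5% CO2; 500 cells/well; MIPE 4.0 approved/investigational drugs pinned in; DMSO = 100%, media only = 0% viability.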
# [3] = Quantitative High-Throughput drug screen in 47 multiple myeloma cell lines against the NCATS MIPE library collection: KMS28BM_JCRB cell viability assay (AID 1919874); also: nearly all actives have a fitted effect of over 35% in size; also: potency is read from the fitted curve at half-maximal effect
# How it was run: as §1
# [4] = qHTS drug screen for cell cycle checkpoint inhibitors in PARPi-resistant BRCA-mutant ovarian cancer cell lines. (AID 1963452; calls by dose curve); conditions: PEO1/OlaR viability, CellTiter-Glo luminescence, 96 h, stronger effect = lower value
# How it was run: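 PEO1, PEO4 and PEO1/OlaR ovarian cancer cells, 600 per well, exposed 96 h at 37C to a dilution series. Viability read by CellTiter-Glo luminescence, normalized to DMSO and empty wells; activity summarized as Z-AUC.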
# [5] = qHTS for identification of novel therapeutic agents for treatment of microphthalmiaassociated transcription factor (MiT) renal cell carcinoma (RCC) (AID 1963991; calls by dose curve; also: potency is read from the fitted curve at half-maximal effect); conditions: CellTiter-Glo, 48 h; for z-score: stronger effect = lower value; for Potency: active = Z-AUC below -0.8 in all three lines
# How it was run: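 Three TFE3-fusion RCC lines (UOK109, UOK124, UOK145), 500 cells/well in complete medium, were treated with MIPE 4.0 compounds for 48 hours at 37 C. Viability was by CellTiter-Glo luminescence, normalized to DMSO (100%) and empty wells (0%); curves fitted over 11 concentrations.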
# [6] = Quantitative High-Throughput drug screen in 47 multiple myeloma cell lines against the NCATS MIPE library collection: KMS11_JCRBsus cell viability assay (AID 1919873); also: nearly all actives have a fitted effect of over 50% in size; also: potency is read from the fitted curve at half-maximal effect
# How it was run: as §1
# [7] = qHTS profiling for inhibitors of Plasmodium falciparum proliferation (AID 504749); also: nearly all actives have a fitted effect of over 60% in size; also: potency is read from the fitted curve at half-maximal effect;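 as to activity, negative = inhibition: 0% = DMSO vehicle and full inhibition = artemisinin control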; conditions: P. falciparum in erythrocytes, SYBR Green DNA, 72 h, at 28.7 µM (top of the series)
# How it was run: (§2)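 In a 72 h erythrocytic culture (37 C, humidified, 5% CO2) at 2.5% hematocrit and 0.3% starting parasitemia, compounds were tested; SYBR Green I in detergent lysis buffer stained parasite DNA overnight.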
# [8] = system: 3D7; assay: as above; conditions: P. falciparum in erythrocytes, SYBR Green DNA, 72 h; series mostly up to 28.7 µM
# How it was run: as §2
# [9] = system: 7G8; assay: as above; conditions: P. falciparum in erythrocytes, SYBR Green DNA, 72 h; series mostly up to 28.7 µM
# How it was run: as §2
# [10] = system: AA1029; assay: as above; conditions: P. falciparum in erythrocytes, SYBR Green DNA, 72 h; series mostly up to 28.7 µM
# How it was run: as §2
# [11] = measured here: PEO1 parental Z-AUC
# [12] = TFE3-RCC UOK109 viability, measured here: UOK109 Z-AUC
# [13] = TFE3-RCC viability, measured here: UOK124 Z-AUC
# [14] = TFE3-RCC viability, measured here: UOK145 Z-AUC
smiles,measurement,setting,value
CC(C)(C)NC(=O)Nc1cccc(Nc2ncc(F)c(NC(C)(C)CO)n2)c1,Potency,[1],inactive
same,Potency,[2],16.6 µM (active)
same,Potency,[3],inactive
same,Z-AUC,[4],-0.707 (inactive)
same,Z-AUC,[4]; [11],-1.21
same,Z-AUC,[4]; measured here: PEO4 Z-AUC,-1.05
same,z-score,[5]; [12],1.09
same,z-score,[5]; [13],-0.121
same,z-score,[5]; [14],0.237
CC(=O)OC1C(C)OC(Oc2c(-c3ccc(O)cc3)oc3cc(O)cc(O)c3c2=O)C(O)C1OC(C)=O (stereo not given),Potency,[1],10.5 µM (active)
same,Potency,[2],inactive
same,Potency,[3],inactive
same,Z-AUC,[4],-0.58 (inactive)
same,Z-AUC,[4]; [11],-0.801
same,Z-AUC,[4]; measured here: PEO4 Z-AUC,-0.512
O=c1[nH]cnc2c1ncn2[C@H]1CC[C@@H](CO)O1,Potency,[1],inactive
same,Potency,[2],inactive
same,Potency,[6],inactive
same,"activity, negative = inhibition",[7]; parasite line A,-0.993% (inactive)
same,"activity, negative = inhibition",[7]; parasite line B,7.28% (inactive)
same,outcome,[8],inactive
same,Potency,[9],10 µM (active)
same,outcome,[10],inactive
CC(C(=O)O)c1ccc(-c2ccccc2)c(F)c1 (stereo not given),Potency,[1],inactive
same,Potency,[2],inactive
same,Potency,[3],14.8 µM (active)
same,Z-AUC,[4],0.668 (inactive)
same,Z-AUC,[4]; [11],0.939
same,Z-AUC,[4]; measured here: PEO4 Z-AUC,1.4
CO[C@H]1C=CC=C(C)C(=O)NC2=CC(=O)C(NCCN(C)C)=C(C[C@@H](C)C[C@H](OC)[C@@H](O)[C@@H](C)C=C(C)[C@@H]1OC(N)=O)C2=O,Potency,[1],0.0469 µM (active)
same,Potency,[2],0.0743 µM (active)
same,Potency,[6],0.0093 µM (active)
same,Potency,[3],0.166 µM (active)
same,Potency,[5]; TFE3-RCC UOK109 viability,2.64 µM (active)
same,z-score,[5]; [12],-1.45
same,z-score,[5]; [13],-3.65
same,z-score,[5]; [14],-1.68
COCCOc1nc(-c2ccc(Cl)c(Cl)c2)n(-c2ccc(NC(=O)CCl)cc2)n1,Potency,[1],20.9 µM (active)
same,Potency,[2],inactive
same,Potency,[3],16.6 µM (active)
same,Z-AUC,[4],-0.18 (inactive)
same,Z-AUC,[4]; [11],0.0816
same,Z-AUC,[4]; measured here: PEO4 Z-AUC,-0.069
COc1cc2ncnc(Nc3ccc(F)c(Cl)c3)c2cc1OCCCN1CCOCC1,Potency,[1],42.9 µM (active)
same,Potency,[2],54 µM (active)
same,Potency,[6],21.5 µM (active)
same,Z-AUC,[4],0.988 (inactive)
same,Z-AUC,[4]; [11],0.863
same,Z-AUC,[4]; measured here: PEO4 Z-AUC,0.585
Cc1ccc(Nc2cc(-c3cccc(N4C(=O)c5ccccc5C4=O)c3)ncn2)cc1NS(C)(=O)=O,Potency,[1],inactive
same,Potency,[2],26.4 µM (active)
same,Potency,[6],20.9 µM (active)
same,Z-AUC,[4],-0.648 (inactive)
same,Z-AUC,[4]; [11],-0.644
same,Z-AUC,[4]; measured here: PEO4 Z-AUC,-0.365
CC(=NNC(=S)N1CCC1)c1ccccn1,Potency,[1],0.0042 µM (active)
same,Potency,[2],0.0074 µM (active)
same,Potency,[6],0.0033 µM (active)
same,Potency,[3],0.0083 µM (active)
same,Potency,[5]; TFE3-RCC UOK109 viability,0.00332 µM (active)
same,z-score,[5]; [12],-4
same,z-score,[5]; [13],-1.96
same,z-score,[5]; [14],-2.39
CC(=O)Nc1ccc([C@H](C)C(=O)Nc2ncc(C(C)C)s2)cc1,Potency,[1],2.64 µM (active)
same,Potency,[2],8.33 µM (active)
same,Potency,[6],2.35 µM (active)
same,Z-AUC,[4],-0.905 (inactive)
same,Z-AUC,[4]; [11],-1.74
same,Z-AUC,[4]; measured here: PEO4 Z-AUC,-1.22
Cc1ccc(C(C)(O)c2nc3ccccc3s2)c(C)c1 (stereo not given),Potency,[1],inactive
same,Potency,[2],inactive
same,Potency,[6],inactive
same,Z-AUC,[4],0.398 (inactive)
same,Z-AUC,[4]; [11],0.537
same,Z-AUC,[4]; measured here: PEO4 Z-AUC,0.368
CO[C@H]1C[C@@H]2CC[C@@H](C)[C@@](O)(O2)C(=O)C(=O)N2CCCC[C@@H]2C(=O)O[C@H]([C@H](C)C[C@@H]2CC[C@H](OP(C)(C)=O)[C@H](OC)C2)CC(=O)[C@H](C)C=C(C)[C@@H](O)[C@@H](OC)C(=O)[C@H](C)C[C@H](C)C=CC=CC=C1C,Potency,[1],inactive
same,Potency,[2],inactive
same,Potency,[6],inactive
same,Potency,[3],inactive
same,z-score,[5]; [12],0.0461
same,z-score,[5]; [13],0.621
same,z-score,[5]; [14],-0.765
COc1ccc(Cc2ccc(NC(N)=O)cc2)cc1-c1cccc(Cl)c1,Potency,[1],inactive
same,Potency,[2],inactive
same,Potency,[3],13.2 µM (active)
same,Z-AUC,[4],0.65 (inactive)
same,Z-AUC,[4]; [11],-0.098
same,Z-AUC,[4]; measured here: PEO4 Z-AUC,0.315
same,z-score,[5]; [12],0.762
same,z-score,[5]; [13],0.853
same,z-score,[5]; [14],0.582
CO[C@H]1C=CO[C@@]2(C)Oc3c(C)c(O)c4c(O)c(c5c(c4c3C2=O)NC2(CCN(CC(C)C)CC2)N=5)=NC(=O)C(C)=CC=C[C@H](C)[C@H](O)[C@@H](C)[C@@H](O)[C@@H](C)[C@H](OC(C)=O)[C@H]1C,Potency,[1],16.6 µM (active)
same,Potency,[2],inactive
same,Potency,[6],inactive
same,Potency,[3],inactive
same,z-score,[5]; [12],0.267
same,z-score,[5]; [13],0.0618
same,z-score,[5]; [14],0.486
CC(C)(C)c1cc(C(=O)O)c(NC(=O)Nc2ccc3[nH]ncc3c2)s1,Potency,[1],inactive
same,Potency,[2],inactive
same,Potency,[6],inactive
same,Z-AUC,[4],-0.548 (inactive)
same,Z-AUC,[4]; [11],-0.418
same,Z-AUC,[4]; measured here: PEO4 Z-AUC,-0.766
same,z-score,[5]; [12],0.185
same,z-score,[5]; [13],-0.00808
same,z-score,[5]; [14],0.16
CC=CC(=O)N(CC)c1ccccc1C,Potency,[1],3.72 µM (active)
same,Potency,[2],inactive
same,Potency,[6],inactive
same,Potency,[3],inactive
same,z-score,[5]; [12],1.15
same,z-score,[5]; [13],0.231
same,z-score,[5]; [14],0.523
CCCCCN(C)CCC(O)(P(=O)(O)O)P(=O)(O)O,Potency,[1],inactive
same,Potency,[2],inactive
same,Potency,[6],inactive
same,Potency,[3],inactive
same,Z-AUC,[4],0.387 (inactive)
same,Z-AUC,[4]; [11],1.32
same,Z-AUC,[4]; measured here: PEO4 Z-AUC,1.05
same,z-score,[5]; [12],0.34
same,z-score,[5]; [13],0.128
same,z-score,[5]; [14],0.245
same,"activity, negative = inhibition",[7]; parasite line A,13.8% (inactive)
same,"activity, negative = inhibition",[7]; parasite line B,15.2% (inactive)
same,outcome,[8],inactive
same,Potency,[9],inactive
same,outcome,[10],inactive
CC1(C)CCC(CN2CCN(c3ccc(C(=O)NS(=O)(=O)c4ccc(NCC5CCOCC5)c([N+](=O)[O-])c4)c(Oc4cnc5[nH]ccc5c4)c3)CC2)=C(c2ccc(Cl)cc2)C1,Potency,[1],14.8 µM (active)
same,Potency,[2],20.9 µM (active)
same,Potency,[6],inactive
same,Z-AUC,[4],0.0291 (inactive)
same,Z-AUC,[4]; [11],0.742
same,Z-AUC,[4]; measured here: PEO4 Z-AUC,0.833
